Source: PubChem BioAssay (National Center for Advancing Translational Sciences (NCATS))
The list is not random: actives were taken first. Their share in the collection is about 4.4%.
p53ts 32C kill – qHTS Screen for Compounds that Selectively Target Cancer Cells with p53 Mutations: Cytotoxicity of p53ts Cells at the Permissive Temperature; actives 0.93% (n = 130,000); H1299-p53A138V at 32C, ATP luminescence viability, 24 h; Potency, µM (doses to about 46.1 µM), actives largely listed as cytotoxic; further: nearly all actives have a fitted effect of over 55% in size
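Cells: H1299 p53ts (A138V), 600/well, pre-incubated 16–30 h at 37C. Cpd up to 46 uM, 24 h, 32C. Readout: ATPlite luminescence, 20 min RT. Normalization: DMSO vs tamoxifen 100 uM. AC50 by Hill equation.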
ALOX12 inhib – qHTS Assay for Inhibitors of 12-hLO (12-human lipoxygenase); purified 12-hLO, xylenol orange hydroperoxide absorbance; Potency, µM (doses to about 57.1 µM), usual class: inhibitors; actives 0.12% (n = 150,000); further: nearly all actives have a fitted effect of over 55% in size
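Hydroperoxide output read as Fe(III)-xylenol orange absorbance, 573-to-405 nm ratio, after 30 min reaction with 40 uM arachidonic acid. Enzyme: 150 nM purified human 12hLO, 15 min compound preincubation; 25 mM Hepes pH 7.0, room temperature.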
HPGD inh – qHTS Assay for Inhibitors of HPGD (15-Hydroxyprostaglandin Dehydrogenase) | purified HPGD, NADH fluorescence kinetic, PGE2 substrate | Potency, µM, actives largely listed as inhibitors | AID 894, 2007 | 15-hydroxyprostaglandin dehydrogenase [NAD(+)] (Homo sapiens), P15428 | actives 4.3% (n = 150,000); active means well fitted inhibition curve with a large enough effect, not every such curve was filed as active; inconclusive means small, poorly fitted or top-dose-only effect, or another doubt; inactive means no such curve, though single readings can be large or run the other way
Target sequence (P15428 whole entry, looked up): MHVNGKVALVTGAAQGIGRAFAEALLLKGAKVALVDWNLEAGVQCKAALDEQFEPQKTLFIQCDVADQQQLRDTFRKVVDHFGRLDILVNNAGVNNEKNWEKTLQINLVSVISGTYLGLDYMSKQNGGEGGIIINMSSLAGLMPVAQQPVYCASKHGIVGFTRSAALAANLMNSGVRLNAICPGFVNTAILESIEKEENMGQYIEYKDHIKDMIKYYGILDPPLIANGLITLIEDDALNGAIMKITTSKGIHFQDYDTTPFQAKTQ
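NADH formation kinetics: reaction with 30 uM PGE2 and 1 mM NAD+ (final), 20 nM enzyme, Tris-HCl pH 8 with Tween 20, after 15 min compound preincubation at room temperature. Fluorescence change, last versus first of five reads.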
p53ts 39C kill – qHTS Screen for Compounds that Selectively Target Cancer Cells with p53 Mutations: Cytotoxicity of p53ts Cells at the Nonpermissive Temperature; H1299-p53A138V viability at 39C, ATP luminescence, 24 h; Potency, µM (top dose mostly 46.1 µM), actives largely listed as cytotoxic; actives 1.5% (n = 130,000); AID 902, 2007; further: nearly all actives have a fitted effect of over 55% in size
Each line names hits and unclear results; the compound was inactive in the other large screens. Unless noted, the call rests on the fitted dose curve; in most records, active means well fitted curve in the direction sought with a large enough effect; inconclusive means small, poorly fitted or top-dose-only effect, or another doubt; inactive means no such curve, though single readings can be large; an effect the other way counts as inactive or inconclusive.

O=C(NCc1ccco1)Oc1ccccc1	none
O=C(O)c1cccc(Cn2c(Cl)c(/C=N/NC(=O)c3ccccc3Cl)sc2=O)c1	HPGD inh 28.2µM (no result: p53ts 32C kill, p53ts 39C kill)
Cc1[nH]n(-c2ncc(-c3ccccc3)s2)c(=O)c1C(c1ccc(Cl)cc1)C(C#N)C#N (stereo unspecified)	HPGD inh 25.1µM (no result: p53ts 32C kill, p53ts 39C kill)
CCOc1ccc(C(=O)OCc2nnc(-c3cccs3)o2)cc1OC	HPGD inh 25µM
Cn1c(-c2sc3ccccc3c2Cl)n[nH]c1=S	HPGD inh 20µM (no result: p53ts 32C kill, p53ts 39C kill)
CCOc1cccc(CC(=O)N2CCc3c([nH]c4ccccc34)C2c2ccc(C)cc2)c1OCC (stereo unspecified)	none (no result: ALOX12 inhib, HPGD inh)
Clc1ccc(-c2nnc(NCc3ccccc3)c3ccccc23)cc1	HPGD inh 5.62µM (no result: p53ts 32C kill, p53ts 39C kill)
O=C(c1cc(-c2ccc(Cl)cc2)on1)N1CCOCC1	p53ts 32C kill 10µM, p53ts 39C kill 12.6µM
Cl/C(=C\n1cncn1)c1ccc(Cl)cc1Cl	HPGD inh 14.1µM
CCCCOc1ccc(C(C)NC(=O)C2CCCN(S(=O)(=O)CC)C2)cc1 (stereo unspecified)	none
Cc1ccc(CNC(=O)c2cc3c(=O)n(C)c4ccccc4c3n2C)cc1	none (no result: p53ts 32C kill, p53ts 39C kill)
O=C(CS(=O)(=O)Cc1ccccc1)N1CCN(Cc2ccc3c(c2)OCO3)CC1	p53ts 32C kill 12.6µM, p53ts 39C kill 12.6µM
O=C(NCc1ccco1)c1ccc2c(c1)C(=O)N(Cc1ccccc1)C2=O	none
Nc1ccc(O)c2c(=O)cc(-c3ccccc3Cl)oc12	none (no result: p53ts 32C kill, p53ts 39C kill)
CC1CCN(C(=O)c2cc(-c3ccc(Cl)cc3)on2)CC1	none (no result: ALOX12 inhib, HPGD inh)
CCCC(=O)NC1CC(=O)N(c2ccc3c(c2)OCCO3)C1 (stereo unspecified)	none (no result: ALOX12 inhib, HPGD inh)
CCC(OC(=O)c1ccco1)C(=O)NCc1ccc(C)cc1 (stereo unspecified)	HPGD inh 28µM
CCN(CC)S(=O)(=O)c1ccc(O)c(NC(=O)c2ccc(N3CCOCC3)c([N+](=O)[O-])c2)c1	HPGD inh 31.6µM (no result: p53ts 32C kill, p53ts 39C kill)
CSc1oc(-c2ccccc2)nc1S(=O)(=O)c1ccc(F)cc1	none
COc1ccccc1-c1nc(-c2ccccn2)no1	p53ts 32C kill 3.98µM, p53ts 39C kill 5.01µM
COc1ccc(NC(=O)CN(Cc2ccccc2)S(=O)(=O)c2ccc(C)cc2)cc1Cl	none (no result: ALOX12 inhib, HPGD inh)
O=C(Nc1ccon1)c1sc2cc(F)ccc2c1Cl	none
CCOc1ccc(Nc2oc(/C=C/c3cccc(OC)c3)nc2C#N)cc1	none (no result: ALOX12 inhib, HPGD inh)
O=C(c1cc(-c2ccc(Cl)cc2Cl)on1)N1CCOCC1	p53ts 32C kill 3.16µM, HPGD inh inconclusive, p53ts 39C kill 10µM
COC(=O)c1cc2oc3ccccc3c2n1Cc1c(C)cc(C)cc1C	none (no result: ALOX12 inhib, HPGD inh)
O=C(O)c1ccc2oc(SCC(=O)N3CCCCC3)nc2c1	HPGD inh 8.91µM
Cc1ccsc1-c1n[nH]c(=S)n1C1CCCCC1	none (no result: p53ts 32C kill, p53ts 39C kill)
O=C(NNc1c(Cl)cc(Cl)cc1Cl)C1CCC1	HPGD inh 32µM (no result: p53ts 32C kill, p53ts 39C kill)
CCOc1ccccc1CNS(=O)(=O)c1cc2c(cc1C)NC(=O)CO2	none (no result: ALOX12 inhib, HPGD inh)
O=C1NCCCC2c3cc(O)c4ccccc4c3OC12N1CCCCC1 (stereo unspecified)	p53ts 32C kill 6.31µM, p53ts 39C kill 7.94µM
CC(NC(=O)C1CCC1)c1ccc(Cl)cc1 (stereo unspecified)	HPGD inh 14.1µM
O=C(NCc1ccco1)c1c(F)cccc1Cl	HPGD inh 14µM (no result: p53ts 32C kill, p53ts 39C kill)
O=C(Cc1csc2ccccc12)NCc1cccc(Br)c1	none (no result: ALOX12 inhib, HPGD inh)
Cc1c(CCNC(=O)C(C)(C)C)sc2nc(-c3ccc(F)cc3)nn12	p53ts 39C kill inconclusive (no result: ALOX12 inhib, HPGD inh)
